# In the library only some 1.8% were active in any assay of this set; here they are far more common.
# DUSP3 inh: blocks human VHR1 dual specificity phosphatase; P51452; recombinant VHR phosphatase, pNPP absorbance; inhibition, % at 13.3 µM; hit rate 0.52% among 290,000; in the data active = inhibition above about 50%
# Target sequence (P51452 whole entry, looked up): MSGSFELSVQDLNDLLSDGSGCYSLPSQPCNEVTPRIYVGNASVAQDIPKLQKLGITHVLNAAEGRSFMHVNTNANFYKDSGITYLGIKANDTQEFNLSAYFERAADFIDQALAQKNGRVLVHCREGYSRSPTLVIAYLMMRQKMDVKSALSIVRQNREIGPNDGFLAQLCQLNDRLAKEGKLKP
# ugtP null kill: kills S. aureus RN4220 lacking UgtP; hit rate 0.54% among 330,000; S. aureus RN4220 ugtP deletion, OD600 growth, 16 h; growth inhibition, % (concentration not given with the values); in the data active = growth inhibition above about 68%;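 note: plate controls were untreated wells for no effect and antibiotic for full effect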
# PfHsp40 yeast: compounds rescuing yeast from Plasmodium falciparum HSP40 toxicity; S. cerevisiae expressing PfHsp40, growth rescue, ATP luminescence; AID 504582; hit rate 0.68% among 340,000; growth rescue, % at 12.5 µM; in the data active = growth rescue above about 28%, passing the limit was not always enough;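 note: yeast W303a lacking pdr1 and pdr3 grown in galactose medium; growth measured after three days at 30 °C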
# PrPC surface inh: cell surface PrPC inhibition, primary TR-FRET screen. P04156. TR-FRET read-out. inhibition, % at 13.8 µM. hit rate 0.43% among 370,000; in the data active = inhibition above about 24%; note: 0% = median of the test wells and 100% = reference compound wells
# RN4220 kill: kills Staphylococcus aureus RN4220. S. aureus RN4220 growth, OD600, 16 h. AID 1259311. inhibition, % (no concentration beside the values). hit rate 0.33% among 330,000; in the data active = inhibition above about 85%;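 note: plate controls were untreated cells for no effect and reference antibiotic for full effect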
# Active calls of the source: *; nt = no result shown.
SMILES,DUSP3 inh,ugtP null kill,PfHsp40 yeast,PrPC surface inh,RN4220 kill
O=c1nccc(NN=Cc2ccccc2O)[nH]1,nt,3,nt,nt,2
CCOc1ccccc1C1CC(=O)Nc2c1c(=O)n(C)c(=O)n2C (stereo not given),-14,3,-1,-2,2
CCn1ncc(C=NNC(=O)COc2cc(C)cc(C)c2)c1C,nt,12,nt,nt,3
CN(C)c1ccc(C(C[N+](=O)[O-])c2c(N)n(C)c(=O)n(C)c2=O)c(F)c1C#N (stereo not given),-7,-10,140*,-11,4
Cc1ccc([C@H]2C(C(=O)O)=CC[C@@H](c3ccc(Cl)cc3)N2S(=O)(=O)c2ccc(C)cc2)cc1,nt,7,46*,-1,15
CSc1ccc(CNCc2ccc3c(c2)OCO3)cc1,55*,-3,0,-4,0
O=C(Nc1cccc(Cl)c1)ON=C1c2ccccc2-c2ccccc21,14,-34,37*,-1,-4
COc1cccc(C(C)=C2SC(=S)NC2=O)c1,nt,nt,83*,-8,nt
CC(=NNc1nc2ccccc2[nH]1)c1cccs1,nt,-19,nt,nt,-1
CC(C)c1ccc(CNc2cc(N3CCCC3)ccc2[N+](=O)[O-])cc1,26,1,2,9,7
CCn1cc(C(=O)O)c(=O)c2cc(F)c(N3CCN(C(=S)NC(=O)c4ccccc4Br)CC3)cc21,26,99*,0,5,98*
CC(C)=CCc1c2c(c(O)c3c(=O)c4c(oc13)-c1cc(O)c(O)cc1OC4C=C(C)C)C=CC(C)(C)O2 (stereo not given),nt,-11,nt,nt,3
CCOC(=O)C(CC)C(C)=NNC(=O)c1ccccc1O (stereo not given),nt,3,nt,nt,12
CC(=O)Nc1ccc(S(=O)(=O)Nc2cccc3cccnc23)cc1,31,2,-1,0,3
CCC1(CC)C(=O)C2=C3C(CC(C(=O)OC)=CC(C(=O)OC)C31)n1c(=O)n(C)c(=O)n1C2C (stereo not given),nt,0,nt,nt,6
CC(=NNc1ccc(Cl)cc1)c1c(O)cc(C)oc1=O,nt,-3,nt,nt,3
CCC(/C=C1\Sc2ccc(OC)cc2N1CCO)=C\c1sc2ccc(OC)cc2[n+]1CCO,-8,96*,3,7,99*
Nc1nc(Cn2nnc(-c3ccccc3F)n2)nc(N2CCOCC2)n1,-16,-1,40*,-7,-1
CN(C)C1=NCC(Cc2ccccc2)N1CCCC1CCCCC1 (stereo not given),nt,-23,nt,nt,-1
CCNC(=O)CN(c1ccc(Oc2ccccc2)cc1)S(=O)(=O)c1ccccc1,-2,-2,60*,4,1
c1ccc(Cn2cc(-c3cccnc3)cn2)cc1,nt,-1,553*,0,4
Cc1ccccc1NC1=C/C(=N\S(=O)(=O)c2cccs2)c2ccccc2C1=O,7,88*,-1,-4,99*
C=CCC(CC(=O)NCCO)C(=O)NC(COC(=O)C(CC=C)Cc1ccc(F)cc1)C(C)(C)C (stereo not given),nt,0,nt,nt,3
Oc1ccccc1-c1cc(C(F)(F)C(F)F)nc(-c2ccccc2)n1,22,16,0,2,2
CCOC(=O)Cn1cc(/C=C/[N+](=O)[O-])c2ccccc21,7,6,0,-9,11
SMILES,DUSP3 inh,ugtP null kill,PfHsp40 yeast,PrPC surface inh,RN4220 kill
COc1ccc(-c2nc(CS(=O)(=O)CC(=O)NCCCN3CCN(C)CC3)c(C)o2)cc1,57*,0,5,2,-1
O=C(Oc1c(Cl)cc(Cl)c2cccnc12)c1cccs1,31,66,341*,-6,72
CCCOc1ccc(/C(O)=C2/C(=O)C(=O)N(CCOC)C2c2cccnc2)cc1 (stereo not given),-4,-3,nt,-3,-10
O=C(Nc1nnc(C(F)(F)F)s1)c1ccc(Br)s1,18,81*,-2,9,84
COC(=O)Cn1c(=NC(=O)c2ccc([N+](=O)[O-])s2)sc2cc(Br)ccc21,-4,97*,nt,nt,99*
CSc1ccc(C=NNC(=O)c2cc(O)cc(O)c2)cc1,nt,-5,nt,nt,5
Nc1nc(SCC(=O)N2CCCc3ccccc32)n(-c2ccccc2)n1,50*,6,1,12,0
Cc1ccc(C(C)C)c(OCC(=O)c2c(O)c3ccccc3oc2=O)c1,nt,86*,3,3,86*
O=C(c1ccccc1F)n1c2c(c3ccccc31)CCCC2,-15,93*,-2,-6,-12
CC(=O)N(c1ccccc1)c1c(F)c(F)c(F)c(F)c1F,-16,6,34*,-12,6
O=C(NN=Cc1ccccc1F)c1csc2c1CCCC2,nt,-4,nt,nt,0
c1ccc(NN=C(Cc2nc3ccccc3[nH]2)c2ccccc2)cc1,nt,2,nt,nt,-2
O=[N+]([O-])c1ccc(O)c(C=NNc2ccc(S(=O)(=O)O)cc2)c1,nt,72,-1,-15,89*
OC1=C(O)c2nc3cc(F)ccc3nc21,-5,14,1,-5,4
COc1ccc(N/N=C(\C#N)C(=N)N2CCCCC2)cc1,32,nt,-1,-6,nt
CCC1CN(C(=O)NCc2ccc(F)cc2)c2cc(Cl)ccc2O1 (stereo not given),57*,2,5,-1,-2
O=C(NC(Cc1ccccc1)C(=O)O)c1ccncc1 (stereo not given),nt,-1,nt,nt,0
CC(C)CC(COc1ccccc1)N1CCN(CC(C)C)CCC1=O (stereo not given),nt,3,nt,nt,5
O=C(O)CCN1C(=O)/C(=C/c2ccc(-c3nc4ccccc4s3)o2)SC1=S,-4,1,-1,-2,99*
Cc1cccc(C)c1NC(=O)COC(=O)c1ccc([N+](=O)[O-])o1,22,22,32*,-20,5
Cc1cc(Cl)c(S(=O)(=O)NC(C(=O)O)C(C)C)cc1OCC(=O)NC1CCCCC1 (stereo not given),12,4,2,5,2
Cc1cc(C)nc(NC(=O)/C=C/c2ccccc2Cl)n1,-11,-16,1,-10,3
S=c1nc(-c2ccccc2)[nH]c2ccc(Br)cc12,1,2,-2,10,0
COc1ccc(NC(=O)N(C)CC2Oc3c(NC(=O)c4nc5ccccc5s4)cccc3C(=O)N(C(C)CO)CC2C)cc1 (stereo not given),nt,-28,nt,nt,-1
CC(C)CN1CCC(=O)N(C(CSc2ccccc2)Cc2ccccc2)CC1 (stereo not given),nt,4,nt,nt,5
SMILES,DUSP3 inh,ugtP null kill,PfHsp40 yeast,PrPC surface inh,RN4220 kill
COC(=O)C1=C(c2ccc(-c3ccccc3)c(F)c2)C[C@@H]2CC[C@H]1N2C(=O)N1CCCC1,nt,nt,29*,8,nt
CCOC(=O)c1sc(NC(=O)C(C)(C)C)cc1C,45,-3,-1,14,6
COc1ccc(CNC(=O)CC(C)=NNC(=O)c2ccc([N+](=O)[O-])cc2Cl)cc1,nt,1,nt,nt,2
O=C(COc1ccc2ccccc2c1)Nc1cccc(C(=O)Nc2ccccc2C(=O)O)c1,-4,19,37*,6,30
O=[N+]([O-])c1ccc(NN=Cc2ccccc2O)nc1,nt,-9,-2,-18,6
CCOC(=O)Nc1sc2c(c1C(=O)OCC)CCC2,0,61,0,-2,-1
CCOC(=O)c1ccc(NC(=O)Cn2ncc(Cl)c(Cl)c2=O)cc1,3,-7,34*,-5,6

# High-throughput results: PubChem, several laboratories
